Reference: PubChem BioAssay (Tox21)
Values joined by “and” are separate entries in the source; they are usually repeats but may differ in a detail not shown here. Equal entries are not always repeated. Some structures have more than one record in an assay (separate samples or runs), and their calls can disagree. Active and inactive are the calls of the source. A call without a number means that no potency is given here. Unless noted, the call rests on the fitted dose curve; in most records, active means well fitted curve in the direction sought with a large enough effect in the repeat runs; inconclusive means weak or mixed curves; inactive means no such curve, though single readings can be large; an effect the other way counts as inactive or inconclusive.

Columns and labels:
[1] = qHTS assay to identify small molecule antagonists of the thyroid receptor (TR) signaling pathway - cell viability counter screen (AID 743064); further: nearly all actives have a fitted effect of over 50% in size; further: potency means the concentration at half of the fitted maximal effect
In short: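 Fluorescence from CellTiter-Fluor, added after 23.5 h exposure at 37 °C, reported viability of GH3.TRE-Luc cells co-treated with compound and 1 nM T3. Measured in the same wells as the luciferase TR readout.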

[2] = qHTS assay to identify small molecule antagonists of the thyroid receptor (TR) signaling pathway (AID 743065); further: nearly all actives have a fitted effect of over 55% in size; further: potency means the concentration at half of the fitted maximal effect
In short: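 GH3.TRE-Luc rat pituitary cells (two TREs driving luciferase) were dosed with compound, then stimulated with 1 nM T3 (final) for 23.5 h at 37 C. ONE-Glo luminescence was the read-out, with CellTiter-Fluor fluorescence as the cytotoxicity counter-screen.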

[3] = system: thyroid hormone receptor (rat, GH3 cells); test: qHTS assay to identify small molecule agonists of the thyroid receptor (TR) signaling pathway (AID 743066; calls by dose curve)
[4] = qHTS assay to identify small molecule antagonists of the estrogen receptor alpha (ER-alpha) signaling pathway - cell viability counter screen (AID 743074; calls by dose curve; further: nearly all actives have a fitted effect of over 45% in size; further: potency means the concentration at half of the fitted maximal effect)
[5] = target: Estrogen receptor (Homo sapiens) (UniProt P03372); test: qHTS assay to identify small molecule agonists of the estrogen receptor alpha (ER-alpha) signaling pathway (AID 743075; calls by dose curve; further: potency means the concentration at half of the fitted maximal effect)
[6] = target: Estrogen receptor (Homo sapiens) (UniProt P03372); test: qHTS assay to identify small molecule agonists of the estrogen receptor alpha (ER-alpha) signaling pathway using the BG1 cell line (AID 743079); further: nearly all actives have a fitted effect of over 20% in size; further: potency means the concentration at half of the fitted maximal effect
[7] = qHTS assay to identify small molecule antagonists of the estrogen receptor alpha (ER-alpha) signaling pathway using the BG1 cell line (AID 743080; calls by dose curve; further: series mostly up to about 70 µM; nearly all actives have a fitted effect of over 25% in size)
In short: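 Antagonist mode: compounds in DMSO were pinned onto BG1-Luc-4E2 cells alongside 17beta-estradiol agonist, incubated 21.5 h, and ERE-driven luciferase measured with ONE-Glo. Cytotoxicity was multiplexed using CellTiter-Fluor fluorescence.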

[8] = qHTS assay to identify small molecule antagonists of the estrogen receptor alpha (ER-alpha) signaling pathway using the BG1 cell line - cell viability counter screen (AID 743081);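 further: compound given together with 17beta-estradiol as the ER stimulus; series mostly up to about 70 µM; nearly all actives have a fitted effect of over 45% in size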
Aromatase (Homo sapiens) = Aromatase (Homo sapiens) (UniProt P11511); test: qHTS assay to identify aromatase inhibitors (AID 743083); further: nearly all actives have a fitted effect of over 55% in size; further: potency means the concentration at half of the fitted maximal effect
[9] = qHTS assay to identify aromatase inhibitors - cell viability counter screen (AID 743084);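 further: cells stimulated with testosterone during compound exposure; nearly all actives have a fitted effect of over 55% in size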; further: potency means the concentration at half of the fitted maximal effect
[10] = target: Aryl hydrocarbon receptor (Homo sapiens) (UniProt P35869); test: qHTS assay to identify small molecule that activate the aryl hydrocarbon receptor (AhR) signaling pathway (AID 743085);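 further: HG2L7.5c1 human HepG2 liver cells with stably integrated DRE-driven firefly reporter; series mostly up to about 70 µM; nearly all actives have a fitted effect of over 15% in size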
In short: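 Cell line HG2L7.5c1 (human hepatoma, 20× DRE-luc). Plated, 5 h 37C, compound/DMSO added, 24 h 37C. CellTiter-Fluor 30 min 37C → fluorescence; then ONE-Glo 30 min RT → luminescence.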

[11] = qHTS assay to identify small molecule that activate the aryl hydrocarbon receptor (AhR) signaling pathway - cell viability counter screen (AID 743086); further: nearly all actives have a fitted effect of over 45% in size; further: potency means the concentration at half of the fitted maximal effect
In short: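 HepG2-AhR-luc (HG2L7.5c1) cells, 4000/well, treated 24 h at 37 C with compound; viability measured as CellTiter-Fluor fluorescence after 30 min in the same wells as the luciferase read.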

[12] = target: Peroxisome proliferator-activated receptor gamma (Homo sapiens) (UniProt P37231); test: qHTS assay to identify small molecule agonists of the peroxisome proliferator-activated receptor gamma (PPARg) signaling pathway (AID 743094; active means well fitted activation curve with a large enough effect in the signal ratio in the repeat runs, not every such curve was filed as active; inconclusive means weak or mixed curves, or effect the other way; inactive means no such curve, though single readings can be large or run the other way; the % refers to the signal ratio)
In short: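 Reporter activation was scored by fluorescence of cleaved LiveBLAzer B/G substrate (1 h, room temperature) in PPARg-bla HEK293H cells previously treated 17 h at 37C with DMSO-dissolved compounds.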

[13] = target: Estrogen receptor (Homo sapiens) (UniProt P03372); test: qHTS assay to identify small molecule antagonists of the estrogen receptor alpha (ER-alpha) signaling pathway (AID 743069; active means well fitted curve in the direction sought with a large enough effect in the signal ratio in the repeat runs, not every such curve was filed as active; inconclusive means weak or mixed curves, or effect the other way; inactive means no such curve, though single readings can be large or run the other way; the % refers to the signal ratio)
In short: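 In this cell-based reporter format, GripTite HEK293 cells harbouring ER-alpha-UAS-bla were grown overnight with 2% charcoal-stripped FBS, dosed with DMSO-dissolved compounds, then challenged with 17beta-estradiol. After 18 hr at 37C, beta-lactamase activity was detected by FRET fluorescence.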

[14] = qHTS assay to identify small molecule antagonists of the peroxisome proliferator-activated receptor gamma (PPARg) signaling pathway - cell viability counter screen (AID 743194); further: potency means the concentration at half of the fitted maximal effect; nearly all actives have a fitted effect of over 55% in size
In short: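 Cytotoxicity counter screen in PPARg-bla HEK293H cells, same wells as reporter assay. Compounds plus 50 nM rosiglitazone (final) for 17 h at 37 C, then viability read by CellTiter-Glo luminescence.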

[15] = qHTS assay to identify small molecule agonists of the peroxisome proliferator-activated receptor delta (PPARd) signaling pathway - cell viability counter screen (AID 743211)
In short: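 HEK293H PPARd-bla, 3000 cells/well; 5 h preincubation 37C/5% CO2; cpd in DMSO, 17 h 37C; B/G FRET substrate 2 h RT; CellTiter-Glo 30 min RT, luminescence.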

[16] = target: Peroxisome proliferator-activated receptor delta (Homo sapiens) (UniProt Q03181); test: qHTS assay to identify small molecule agonists of the peroxisome proliferator-activated receptor delta (PPARd) signaling pathway (AID 743212; calls by dose curve)
In short: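 Tox21 library screened in GeneBLAzer PPARd UAS-bla HEK293H cells. After compound treatment at 37 C, a FRET-based beta-lactamase substrate was applied for 2 h and fluorescence recorded.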

Peroxisome proliferator-activated receptor gamma (Homo sapiens), sequence (P37231 whole entry, looked up): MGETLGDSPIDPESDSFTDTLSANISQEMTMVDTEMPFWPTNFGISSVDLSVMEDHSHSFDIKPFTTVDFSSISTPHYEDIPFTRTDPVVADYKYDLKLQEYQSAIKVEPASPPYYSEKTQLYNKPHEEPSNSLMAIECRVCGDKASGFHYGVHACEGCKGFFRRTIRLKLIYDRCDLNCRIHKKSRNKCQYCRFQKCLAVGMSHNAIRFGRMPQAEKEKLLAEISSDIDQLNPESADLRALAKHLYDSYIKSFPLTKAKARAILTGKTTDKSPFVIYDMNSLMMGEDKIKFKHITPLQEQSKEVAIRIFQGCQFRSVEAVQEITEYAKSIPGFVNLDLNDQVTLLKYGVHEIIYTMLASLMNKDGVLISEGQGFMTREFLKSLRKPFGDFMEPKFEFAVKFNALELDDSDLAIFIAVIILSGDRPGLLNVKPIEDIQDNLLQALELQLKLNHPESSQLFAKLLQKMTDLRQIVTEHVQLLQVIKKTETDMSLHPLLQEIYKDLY
Aromatase (Homo sapiens), sequence (P11511 whole entry, looked up): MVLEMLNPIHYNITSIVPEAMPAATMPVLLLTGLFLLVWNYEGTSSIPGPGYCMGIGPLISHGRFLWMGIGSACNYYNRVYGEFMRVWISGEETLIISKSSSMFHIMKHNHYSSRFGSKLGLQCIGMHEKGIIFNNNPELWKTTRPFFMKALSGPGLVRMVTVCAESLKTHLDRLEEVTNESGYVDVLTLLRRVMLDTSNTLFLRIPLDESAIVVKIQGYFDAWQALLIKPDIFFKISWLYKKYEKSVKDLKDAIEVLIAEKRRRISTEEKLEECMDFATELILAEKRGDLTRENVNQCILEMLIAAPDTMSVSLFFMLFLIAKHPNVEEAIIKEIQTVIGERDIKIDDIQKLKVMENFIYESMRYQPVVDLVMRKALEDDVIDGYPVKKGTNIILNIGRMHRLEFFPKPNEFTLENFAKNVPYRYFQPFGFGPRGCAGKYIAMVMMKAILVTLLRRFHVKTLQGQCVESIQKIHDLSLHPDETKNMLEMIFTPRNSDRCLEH
Aryl hydrocarbon receptor (Homo sapiens), sequence (P35869 whole entry, looked up): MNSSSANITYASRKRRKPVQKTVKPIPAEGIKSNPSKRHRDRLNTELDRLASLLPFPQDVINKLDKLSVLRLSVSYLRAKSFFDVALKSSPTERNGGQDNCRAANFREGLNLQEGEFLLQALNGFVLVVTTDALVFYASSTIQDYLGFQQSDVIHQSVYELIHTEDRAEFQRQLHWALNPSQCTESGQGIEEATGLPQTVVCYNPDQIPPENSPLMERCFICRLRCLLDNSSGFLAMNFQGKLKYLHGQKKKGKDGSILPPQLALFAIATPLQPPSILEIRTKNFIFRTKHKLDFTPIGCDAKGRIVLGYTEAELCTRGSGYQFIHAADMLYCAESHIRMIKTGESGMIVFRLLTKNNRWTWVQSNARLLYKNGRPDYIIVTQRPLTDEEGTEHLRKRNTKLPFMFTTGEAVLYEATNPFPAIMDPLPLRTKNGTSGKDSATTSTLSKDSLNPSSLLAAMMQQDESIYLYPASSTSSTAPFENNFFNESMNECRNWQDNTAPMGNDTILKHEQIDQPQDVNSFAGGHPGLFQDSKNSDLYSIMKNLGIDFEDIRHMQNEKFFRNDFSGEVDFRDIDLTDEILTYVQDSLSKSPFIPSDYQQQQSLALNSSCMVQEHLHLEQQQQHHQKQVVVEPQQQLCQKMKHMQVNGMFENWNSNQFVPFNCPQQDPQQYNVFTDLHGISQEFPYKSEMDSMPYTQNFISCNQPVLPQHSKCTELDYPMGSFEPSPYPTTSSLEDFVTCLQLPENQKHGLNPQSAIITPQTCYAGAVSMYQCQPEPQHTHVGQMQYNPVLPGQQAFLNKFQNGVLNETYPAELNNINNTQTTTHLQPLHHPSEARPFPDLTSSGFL
Estrogen receptor (Homo sapiens), sequence (P03372 whole entry, looked up): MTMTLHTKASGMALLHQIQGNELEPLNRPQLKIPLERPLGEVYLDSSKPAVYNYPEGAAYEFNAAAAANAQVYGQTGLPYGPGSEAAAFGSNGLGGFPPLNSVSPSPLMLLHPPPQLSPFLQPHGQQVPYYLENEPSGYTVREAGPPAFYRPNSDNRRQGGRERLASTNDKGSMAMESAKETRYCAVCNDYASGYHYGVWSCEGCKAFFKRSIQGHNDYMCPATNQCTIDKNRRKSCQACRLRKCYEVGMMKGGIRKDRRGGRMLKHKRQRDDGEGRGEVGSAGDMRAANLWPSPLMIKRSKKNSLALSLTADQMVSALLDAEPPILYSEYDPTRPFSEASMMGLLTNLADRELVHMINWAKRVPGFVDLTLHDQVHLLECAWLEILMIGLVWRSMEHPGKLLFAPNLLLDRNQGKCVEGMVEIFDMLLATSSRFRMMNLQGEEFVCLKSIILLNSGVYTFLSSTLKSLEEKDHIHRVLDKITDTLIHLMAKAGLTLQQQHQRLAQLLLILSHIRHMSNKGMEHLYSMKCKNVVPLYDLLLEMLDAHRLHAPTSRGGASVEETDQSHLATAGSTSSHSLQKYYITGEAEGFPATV
Peroxisome proliferator-activated receptor delta (Homo sapiens), sequence (Q03181 whole entry, looked up): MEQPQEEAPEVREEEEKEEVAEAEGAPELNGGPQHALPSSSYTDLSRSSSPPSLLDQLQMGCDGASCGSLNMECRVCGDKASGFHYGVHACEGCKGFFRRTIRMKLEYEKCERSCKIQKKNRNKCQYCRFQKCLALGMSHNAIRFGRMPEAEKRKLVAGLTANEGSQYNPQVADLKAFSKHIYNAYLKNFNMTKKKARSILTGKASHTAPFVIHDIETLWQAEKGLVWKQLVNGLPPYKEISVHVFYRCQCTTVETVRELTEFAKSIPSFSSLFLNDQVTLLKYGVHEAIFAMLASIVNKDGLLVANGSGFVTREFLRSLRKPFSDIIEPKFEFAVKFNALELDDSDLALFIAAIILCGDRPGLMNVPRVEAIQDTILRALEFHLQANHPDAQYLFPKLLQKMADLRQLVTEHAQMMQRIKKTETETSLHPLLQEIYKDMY

CC(C)CCC[C@@H](C)[C@H]1CC[C@H]2[C@@H]3CC=C4C[C@@H](O)CC[C@]4(C)[C@H]3CC[C@]12C
Potency [1]: inactive
Potency [2]: inactive
Potency [3]: inactive
Potency [4]: inactive
Potency [5]: inactive
Potency [6]: inactive
Potency [7]: inactive
Potency [8]: inactive
Potency (Aromatase (Homo sapiens)): inactive
Potency [9]: inactive
Potency [10]: inactive
Potency [11]: inactive
Potency [12]: inactive

O=C1C2CC3CC1CC(O)(C3)C2
Potency [1]: inactive
Potency [2]: inactive
Potency [3]: inactive
Potency [4]: inactive
Potency [5]: inactive
Potency [6]: inactive
Potency [7]: inactive
Potency [8]: inactive
Potency (Aromatase (Homo sapiens)): inactive
Potency [9]: inactive
Potency [10]: inactive
Potency [11]: inactive
Potency [12]: inactive

CN[C@@H]1[C@@H](O[C@H]2O[C@H](CO)[C@@H](N)[C@H](O)[C@H]2O)O[C@H]2C[C@@H](N)[C@@H](O[C@H]3[C@H](O)[C@@H](O)[C@H](N)C[C@@H]3N)O[C@@H]2[C@@H]1O
Potency [1]: inactive
Potency [2]: inactive
Potency [3]: inactive
Potency [13]: inactive
Potency [4]: inactive
Potency [5]: inactive
Potency [6]: inactive
Potency [7]: inactive
Potency [8]: inactive
Potency (Aromatase (Homo sapiens)): inactive
Potency [9]: inactive
Potency [10]: inactive
Potency [12]: inactive

NCCCC(=O)O
Potency [1]: inactive
Potency [2]: inactive
Potency [3]: inactive
Potency [13]: inactive
Potency [4]: inactive
Potency [5]: inactive
Potency [6]: inactive
Potency [7]: inactive
Potency [8]: inactive
Potency (Aromatase (Homo sapiens)): inactive
Potency [10]: inactive
Potency [11]: inactive
Potency [12]: inactive

O=C(O)COc1ccc(C(=O)c2cccs2)c(Cl)c1Cl
Potency [1]: inactive
Potency [2]: inactive
Potency [3]: inactive
Potency [4]: inactive
Potency [5]: inactive
Potency [6]: inactive
Potency [7]: inactive
Potency [8]: inactive
Potency (Aromatase (Homo sapiens)): inactive
Potency [9]: inactive
Potency [10]: inactive
Potency [12]: inactive

Cc1cc(-c2ccc(N=Nc3ccc4c(S(=O)(=O)O)cc(S(=O)(=O)O)c(N)c4c3O)c(C)c2)ccc1N=Nc1ccc2c(S(=O)(=O)O)cc(S(=O)(=O)O)c(N)c2c1O
Potency [1]: inactive
Potency [2]: 23.7 µM (active)
Potency [3]: inactive
Potency [13]: inactive
Potency [5]: inactive
Potency [8]: inactive
Potency (Aromatase (Homo sapiens)): 26.6 µM (active)
Potency [9]: 23.7 µM (active)
Potency [10]: inactive
Potency [11]: inactive and 29.8 µM (active)
Potency [12]: inactive

COc1ccc([C@@H]2CC(=O)c3c(O)cc(O[C@@H]4O[C@H](CO[C@@H]5O[C@@H](C)[C@H](O)[C@@H](O)[C@H]5O)[C@@H](O)[C@H](O)[C@H]4O)cc3O2)cc1O
Potency [1]: inactive
Potency [2]: inactive
Potency [3]: inactive
Potency [13]: inactive
Potency [4]: inactive
Potency [5]: inactive
Potency [6]: inactive
Potency [7]: inactive
Potency (Aromatase (Homo sapiens)): inactive
Potency [9]: inactive
Potency [10]: inactive
Potency [11]: inactive
Potency [12]: inactive

CNC(=O)OCc1cccc(COC(=O)NC)n1
Potency [1]: inactive
Potency [2]: inactive
Potency [3]: inactive
Potency [4]: inactive
Potency [8]: inactive
Potency (Aromatase (Homo sapiens)): inactive
Potency [9]: inactive
Potency [10]: inactive
Potency [11]: inactive
Potency [12]: inactive

CC(C)C[C@H](NC(=O)[C@@H](COC(C)(C)C)NC(=O)[C@H](Cc1ccc(O)cc1)NC(=O)[C@H](CO)NC(=O)[C@H](Cc1c[nH]c2ccccc12)NC(=O)[C@H](Cc1cnc[nH]1)NC(=O)[C@@H]1CCC(=O)N1)C(=O)N[C@@H](CCCN=C(N)N)C(=O)N1CCC[C@H]1C(=O)NNC(N)=O
Potency [1]: inactive
Potency [2]: inactive
Potency [3]: inactive
Potency [4]: inactive
Potency [7]: inactive
Potency [8]: inactive
Potency (Aromatase (Homo sapiens)): inactive
Potency [9]: inactive
Potency [10]: inactive
Potency [12]: inactive

Cc1c(N)nc([C@H](CC(N)=O)NC[C@H](N)C(N)=O)nc1C(=O)N[C@H](C(=O)N[C@H](C)[C@@H](O)[C@H](C)C(=O)N[C@H](C(=O)NCCc1nc(-c2nc(C(=O)NCCCCN=C(N)N)cs2)cs1)[C@@H](C)O)[C@@H](O[C@@H]1O[C@@H](CO)[C@@H](O)[C@H](O)[C@@H]1O[C@H]1O[C@H](CO)[C@@H](O)[C@H](OC(N)=O)[C@@H]1O)c1cnc[nH]1
Potency [1]: inactive and 4.22 µM (active)
Potency [2]: 3.76 µM (active) and 841 nM (active)
Potency [3]: inactive
Potency [4]: inactive
Potency [5]: inactive
Potency [6]: inactive
Potency [8]: inactive
Potency (Aromatase (Homo sapiens)): inactive
Potency [9]: inactive
Potency [10]: inactive
Potency [11]: inactive
Potency [12]: inactive

Oc1ccc(Cl)c2c1CCC2
Potency [1]: inactive
Potency [2]: inactive
Potency [3]: inactive
Potency [4]: inactive
Potency [5]: inactive
Potency [6]: inactive
Potency [7]: inactive
Potency [8]: inactive
Potency (Aromatase (Homo sapiens)): inactive
Potency [9]: inactive
Potency [11]: inactive
Potency [12]: inactive

NC(N)=NCCCCN=C(N)N
Potency [1]: inactive
Potency [2]: inactive
Potency [3]: inactive
Potency [4]: inactive
Potency [5]: 5.35 µM [inconclusive] (active)
Potency [6]: 473 nM (active)
Potency [7]: inactive
Potency (Aromatase (Homo sapiens)): inactive
Potency [9]: inactive
Potency [11]: inactive
Potency [12]: inactive

CN(C)CCc1c[nH]c2ccc(Cn3cncn3)cc12
Potency [1]: inactive
Potency [2]: inactive
Potency [3]: inactive
Potency [4]: inactive
Potency [8]: inactive
Potency (Aromatase (Homo sapiens)): inactive
Potency [9]: inactive
Potency [10]: inactive
Potency [11]: inactive
Potency [12]: inactive

NC(=O)[C@@H]1C[C@]2(NC(=O)NC2=O)c2cc(F)ccc2O1
Potency [1]: inactive
Potency [2]: inactive
Potency [3]: inactive
Potency [4]: inactive
Potency [5]: inactive
Potency [6]: inactive
Potency [7]: inactive
Potency [8]: inactive
Potency (Aromatase (Homo sapiens)): inactive
Potency [9]: inactive
Potency [11]: inactive
Potency [12]: inactive

CC[C@@H](C(=O)[C@@H](C)[C@@H](O)[C@H](C)CCc1ccc(C)c(O)c1C(=O)O)[C@H]1O[C@](CC)([C@H]2CC[C@](O)(CC)[C@H](C)O2)C[C@@H]1C
Potency [1]: 3.35 µM (active)
Potency [2]: 1.33 µM (active)
Potency [3]: inactive
Potency [4]: 19 µM (active)
Potency [5]: inactive
Potency [6]: inactive
Potency (Aromatase (Homo sapiens)): inactive
Potency [10]: inactive
Potency [11]: 29.8 µM (active)
Potency [12]: inactive

NC(=O)[C@H]1O[C@@H](O)[C@H](O)[C@@H](O)[C@@H]1O
Potency [1]: inactive
Potency [2]: inactive
Potency [3]: inactive
Potency [4]: inactive
Potency [8]: inactive
Potency (Aromatase (Homo sapiens)): inactive
Potency [9]: inactive
Potency [10]: inactive
Potency [11]: inactive
Potency [12]: inactive

CCCCCCCCCC[N+](C)(CCCCCCCCCC)CCC[Si](OC)(OC)OC
Potency [1]: 21.7 µM (active)
Potency [2]: 21.7 µM (active)
Potency [3]: inactive
Potency [4]: 49 µM (active)
Potency [6]: inactive
Potency [7]: inactive
Potency [8]: inactive
Potency (Aromatase (Homo sapiens)): 61.1 µM (active)
Potency [9]: 61.1 µM (active)
Potency [10]: inactive
Potency [14]: 30.9 µM (active)
Potency [15]: 9.77 µM (active)
outcome [16]: inactive
